{
  "source": "paper PMC11062922",
  "about": "(Nature Chemical Biology, 2023)",
  "set-up_in_all_cases": "species or system human, MV4-11 + K-562 + COLO205 + SK-N-BE2 + OVCAR-8",
  "key": {"ADRBK1": {"system": "ADRBK1", "conditions": "read-out: apparent Kd, n = 1"}, "AKT2": {"system": "AKT2", "conditions": "read-out: apparent Kd; compound concentrations:100 nM and 1000 nM (sheet 'Samples'); n = 1"}, "MAP2K5": {"system": "MAP2K5", "conditions": "read-out: apparent Kd; compound concentrations:100 nM and 1000 nM (sheet 'Samples'); n = 1"}, "RIOK2": {"system": "RIOK2", "conditions": "read-out: apparent Kd; compound concentrations:100 nM and 1000 nM (sheet 'Samples'); n = 1"}, "RIPK3": {"system": "RIPK3", "conditions": "read-out: apparent Kd; compound concentrations:100 nM and 1000 nM (sheet 'Samples'); n = 1"}, "AKT1": {"system": "AKT1", "conditions": "read-out: apparent Kd; compound concentrations:100 nM and 1000 nM (sheet 'Samples'); n = 1"}, "CSNK1A1": {"system": "CSNK1A1", "conditions": "read-out: apparent Kd; compound concentrations:100 nM and 1000 nM (sheet 'Samples'); n = 1"}, "MAP2K2": {"system": "MAP2K2", "conditions": "read-out: apparent Kd; compound concentrations:100 nM and 1000 nM (sheet 'Samples'); n = 1"}, "MAP3K4": {"system": "MAP3K4", "conditions": "read-out: apparent Kd; compound concentrations:100 nM and 1000 nM (sheet 'Samples'); n = 1"}, "MAPK14": {"system": "MAPK14", "conditions": "read-out: apparent Kd, compound concentrations: 100 nM and 1000 nM (sheet 'Samples'), n = 1"}, "NCL": {"system": "NCL", "conditions": "read-out: apparent Kd; compound concentrations:100 nM and 1000 nM (sheet 'Samples'); n = 1"}, "OPA1": {"system": "OPA1", "conditions": "read-out: apparent Kd; compound concentrations:100 nM and 1000 nM (sheet 'Samples'); n = 1"}, "PIM2": {"system": "PIM2", "conditions": "read-out: apparent Kd; compound concentrations:100 nM and 1000 nM (sheet 'Samples'); n = 1"}, "PIP4K2C": {"system": "PIP4K2C", "conditions": "read-out: apparent Kd; compound concentrations:100 nM and 1000 nM (sheet 'Samples'); n = 1"}, "PRKAG2": {"system": "PRKAG2", "conditions": "read-out: apparent Kd; compound concentrations:100 nM and 1000 nM (sheet 'Samples'); n = 1"}, "PYGL": {"system": "PYGL", "conditions": "read-out: apparent Kd; compound concentrations:100 nM and 1000 nM (sheet 'Samples'); n = 1"}, "STK16": {"system": "STK16", "conditions": "read-out: apparent Kd; compound concentrations:100 nM and 1000 nM (sheet 'Samples'); n = 1"}, "STK26": {"system": "STK26", "conditions": "read-out: apparent Kd; compound concentrations:100 nM and 1000 nM (sheet 'Samples'); n = 1"}, "AKT3": {"system": "AKT3", "conditions": "read-out: apparent Kd; compound concentrations:100 nM and 1000 nM (sheet 'Samples'); n = 1"}, "NQO1": {"system": "NQO1", "conditions": "read-out: apparent Kd; compound concentrations:100 nM and 1000 nM (sheet 'Samples'); n = 1"}, "PKN2": {"system": "PKN2", "conditions": "read-out: apparent Kd; compound concentrations:100 nM and 1000 nM (sheet 'Samples'); n = 1"}, "PRKCI": {"system": "PRKCI", "conditions": "read-out: apparent Kd; compound concentrations:100 nM and 1000 nM (sheet 'Samples'); n = 1"}, "PRKG1": {"system": "PRKG1", "conditions": "read-out: apparent Kd; compound concentrations:100 nM and 1000 nM (sheet 'Samples'); n = 1"}, "ROCK2": {"system": "ROCK2", "conditions": "read-out: apparent Kd; compound concentrations:100 nM and 1000 nM (sheet 'Samples'); n = 1"}, "RPS6KB1": {"system": "RPS6KB1", "conditions": "read-out: apparent Kd; compound concentrations:100 nM and 1000 nM (sheet 'Samples'); n = 1"}, "TTN": {"system": "TTN", "conditions": "read-out: apparent Kd; compound concentrations:100 nM and 1000 nM (sheet 'Samples'); n = 1"}, "CDK6": {"system": "CDK6", "conditions": "read-out: apparent Kd, n = 1"}, "CSNK1D": {"system": "CSNK1D", "conditions": "read-out: apparent Kd; compound concentrations: 100 nM and 1000 nM (sheet 'Samples'), CATDS: 0.10143186295273; n = 1"}, "CSNK1E": {"system": "CSNK1E", "conditions": "read-out: apparent Kd; compound concentrations: 100 nM and 1000 nM (sheet 'Samples'), CATDS: 9.8095690794025595E-2; n = 1"}, "PKN3": {"system": "PKN3", "conditions": "read-out: apparent Kd; compound concentrations: 100 nM and 1000 nM (sheet 'Samples'), CATDS: 0.541648596841942; n = 1"}, "RIPK2": {"system": "RIPK2", "conditions": "read-out: apparent Kd; compound concentrations: 100 nM and 1000 nM (sheet 'Samples'), CATDS: 0.18182932832718701; n = 1"}, "TESK2": {"system": "TESK2", "conditions": "read-out: apparent Kd; compound concentrations: 100 nM and 1000 nM (sheet 'Samples'), CATDS: 8.5548681543300906E-2; n = 1"}, "TNIK": {"system": "TNIK", "conditions": "read-out: apparent Kd; compound concentrations: 100 nM and 1000 nM (sheet 'Samples'), CATDS: 8.6694751539446793E-2; n = 1"}, "[1]": {"conditions": "compound concentrations:100 nM and 1000 nM (sheet 'Samples')"}},
  "note": "Where two headings read alike, the source gives them in different places.",
  "data": [
    {"smiles": "O=C(NCCCN1CCOC1=O)c1cnc(NCc2cc(Cl)ccc2Cl)nc1NC1CCCC1", "note": "[PFE-PKIS_12]", "values": [
      {"measurement": "potency estimated from few doses", "setting": "ADRBK1; [1]", "result": 1.11, "unit": "µM"}
    ]},
    {"smiles": "O=C(O)C(F)(F)F.O=C(O[C@H]1CN[C@H](C#Cc2cc3ncnc(Nc4ccc(Cc5ccccc5)cc4)c3s2)C1)N1CCOCC1", "note": "[GSK238583A]", "values": [
      {"measurement": "potency estimated from few doses", "setting": "ADRBK1; [1]", "result": 1.67, "unit": "µM"},
      {"measurement": "potency estimated from few doses", "setting": "AKT2", "result": 1.77, "unit": "µM"},
      {"measurement": "potency estimated from few doses", "setting": "MAP2K5", "result": 0.646, "unit": "µM"},
      {"measurement": "potency estimated from few doses", "setting": "RIOK2", "result": 2.42, "unit": "µM"},
      {"measurement": "potency estimated from few doses", "setting": "RIPK3", "result": 2.26, "unit": "µM"}
    ]},
    {"smiles": "Cc1ccc(NC(=O)CC2CC2)cc1-c1ccc(C(=O)NCC2CC2)cc1", "note": "[GW796920X]", "values": [
      {"measurement": "potency estimated from few doses", "setting": "ADRBK1; [1]", "result": 1.86, "unit": "µM"},
      {"measurement": "potency estimated from few doses", "setting": "AKT1", "result": 1.77, "unit": "µM"},
      {"measurement": "potency estimated from few doses", "setting": "AKT2", "result": 1.68, "unit": "µM"},
      {"measurement": "potency estimated from few doses", "setting": "CSNK1A1", "result": 2.22, "unit": "µM"},
      {"measurement": "potency estimated from few doses", "setting": "MAP2K2", "result": 2.22, "unit": "µM"},
      {"measurement": "potency estimated from few doses", "setting": "MAP3K4", "result": 1.8, "unit": "µM"},
      {"measurement": "potency estimated from few doses", "setting": "MAPK14; CATDS: 0.122142095126863", "result": 0.629, "unit": "µM"},
      {"measurement": "potency estimated from few doses", "setting": "NCL", "result": 2.3, "unit": "µM"},
      {"measurement": "potency estimated from few doses", "setting": "OPA1", "result": 1.7, "unit": "µM"},
      {"measurement": "potency estimated from few doses", "setting": "PIM2", "result": 1.74, "unit": "µM"},
      {"measurement": "potency estimated from few doses", "setting": "PIP4K2C", "result": 1.65, "unit": "µM"},
      {"measurement": "potency estimated from few doses", "setting": "PRKAG2", "result": 1.31, "unit": "µM"},
      {"measurement": "potency estimated from few doses", "setting": "PYGL", "result": 2.13, "unit": "µM"},
      {"measurement": "potency estimated from few doses", "setting": "STK16", "result": 2.17, "unit": "µM"},
      {"measurement": "potency estimated from few doses", "setting": "STK26", "result": 1.45, "unit": "µM"}
    ]},
    {"smiles": "CCn1c(-c2nonc2N)nc2cnc(Oc3cccc(NC(=O)c4ccc(OCCN5CCOCC5)cc4)c3)cc21.Cl", "note": "[GSK269962B]", "values": [
      {"measurement": "potency estimated from few doses", "setting": "ADRBK1; [1]", "result": 1.48, "unit": "µM"},
      {"measurement": "potency estimated from few doses", "setting": "AKT2", "result": 2.18, "unit": "µM"},
      {"measurement": "potency estimated from few doses", "setting": "AKT3", "result": 1.6, "unit": "µM"},
      {"measurement": "potency estimated from few doses", "setting": "NQO1", "result": 0.175, "unit": "µM"},
      {"measurement": "potency estimated from few doses", "setting": "PKN2", "result": 1.85, "unit": "µM"},
      {"measurement": "potency estimated from few doses", "setting": "PRKCI", "result": 1.97, "unit": "µM"},
      {"measurement": "potency estimated from few doses", "setting": "PRKG1", "result": 0.0703, "unit": "µM"},
      {"measurement": "potency estimated from few doses", "setting": "ROCK2", "result": 0.294, "unit": "µM"},
      {"measurement": "potency estimated from few doses", "setting": "RPS6KB1", "result": 0.719, "unit": "µM"},
      {"measurement": "potency estimated from few doses", "setting": "TTN", "result": 0.388, "unit": "µM"}
    ]},
    {"smiles": "CCc1nc(-c2cccc(C)c2)c(-c2ccncc2)s1", "note": "[TPKI-106]", "values": [
      {"measurement": "potency estimated from few doses", "setting": "ADRBK1; compound concentrations: 100 nM and 1000 nM (sheet 'Samples'), CATDS: 9.0460214145081597E-2", "result": 1.68, "unit": "µM"},
      {"measurement": "potency estimated from few doses", "setting": "CDK6; compound concentrations: 100 nM and 1000 nM (sheet 'Samples'), CATDS: 8.6240814727830004E-2", "result": 1.95, "unit": "µM"},
      {"measurement": "potency estimated from few doses", "setting": "CSNK1D", "result": 1.23, "unit": "µM"},
      {"measurement": "potency estimated from few doses", "setting": "CSNK1E", "result": 1.34, "unit": "µM"},
      {"measurement": "potency estimated from few doses", "setting": "MAPK14; CATDS: 0.129413599974984", "result": 0.691, "unit": "µM"},
      {"measurement": "potency estimated from few doses", "setting": "PKN3", "result": 0.0575, "unit": "µM"},
      {"measurement": "potency estimated from few doses", "setting": "RIPK2", "result": 0.349, "unit": "µM"},
      {"measurement": "potency estimated from few doses", "setting": "TESK2", "result": 2, "unit": "µM"},
      {"measurement": "potency estimated from few doses", "setting": "TNIK", "result": 1.91, "unit": "µM"}
    ]},
    {"smiles": "Nc1n[nH]c2nnc(-c3ccccc3)cc12", "note": "[SB-517389]", "values": [
      {"measurement": "potency estimated from few doses", "setting": "ADRBK1; [1]", "result": 1.38, "unit": "µM"},
      {"measurement": "potency estimated from few doses", "setting": "CDK6; [1]", "result": 1.87, "unit": "µM"}
    ]}
  ]
}
